From PubChem BioAssay (Tox21)
Where “and” joins values, the source holds several entries; their conditions need not be identical. Identical values can stand only once. Results filed as inconclusive are left out. Calls of active or inactive are those of the source. Unless noted, calls come from the whole dose curve; as a rule, active = well fitted curve in the direction sought with a large enough effect in the repeat runs; inconclusive = weak or mixed curves; inactive = flat fitted curve, though single readings scatter.

Assays:
[1] = qHTS assay to test for compound auto fluorescence at 535 nm (green) in HEK293 cells (AID 720680); note: potency is the fitted concentration of half-maximal effect
[2] = qHTS assay to test for compound auto fluorescence at 460 nm (blue) in HEK293 cell free culture (AID 720681)
Method in brief: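 Test compounds were pinned into cell-free culture medium (DMEM with 10% FBS) and fluorescence was read directly at Ex/Em 405/460 nm. Signals were expressed as fluorescence equivalents of triamterene, with DMSO vehicle as control.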

[3] = qHTS assay to test for compound auto fluorescence at 535 nm (green) in HEK293 cell free culture (AID 720682); note: potency is the fitted concentration of half-maximal effect
Method in brief: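 Cell-free medium (DMEM, 10% FBS) receives compound or DMSO by pintool. Plate read directly at Ex 485/Em 535 nm. Signal converted to fluorescein equivalency.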

[4] = qHTS assay to test for compound auto fluorescence at 590 nm (red) in HEK293 cell free culture (AID 720683); note: potency is the fitted concentration of half-maximal effect
Method in brief: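 Tox21 10K library compounds were pinned into cell-free DMEM with 10% FBS and fluorescence was read at excitation 540 nm. Activity is expressed as Rose Bengal sodium equivalency.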

[5] = qHTS assay to test for compound auto fluorescence at 590 nm (red) in HepG2 cell free culture (AID 720684); note: potency is the fitted concentration of half-maximal effect
Method in brief: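 Measured in medium alone (MEM containing 10% FBS) following pintool addition of compound; emission at 590 nm with 540 nm excitation, referenced to Rose Bengal sodium.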

[6] = qHTS assay to test for compound auto fluorescence at 460 nm (blue) in HepG2 cell free culture (AID 720685)
Method in brief: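 Compound (23 nL) or DMSO pinned into cell-free MEM with 10% FBS; blue fluorescence read at 405/460 nm excitation/emission, expressed as auto-fluorescence equivalency to triamterene.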

[7] = qHTS assay to test for compound auto fluorescence at 535 nm (green) in HepG2 cell free culture (AID 720686); note: potency is the fitted concentration of half-maximal effect
[8] = qHTS assay to test for compound auto fluorescence at 460 nm (blue) in HepG2 cells (AID 720687)
Method in brief: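 Cells (2,000/well in MEM with 10% FBS) attached overnight at 37 C, then were exposed to compound or DMSO for 1 hr at 37 C, 5% CO2. Fluorescence read at Ex/Em 405/460 nm, expressed as triamterene-equivalent signal.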

[9] = target: Glucocorticoid receptor (Homo sapiens) (UniProt P04150); test: qHTS assay to identify small molecule agonists of the glucocorticoid receptor (GR) signaling pathway (AID 720691; active = well fitted activation curve with a large enough effect in the signal ratio in the repeat runs, not every such curve was filed as active; the % refers to the signal ratio); conditions: GR-bla HeLa, beta-lactamase reporter ratio, 18 h; activation: at 62.4 µM (top of the series)
Glucocorticoid receptor (Homo sapiens), sequence (P04150 whole entry, looked up): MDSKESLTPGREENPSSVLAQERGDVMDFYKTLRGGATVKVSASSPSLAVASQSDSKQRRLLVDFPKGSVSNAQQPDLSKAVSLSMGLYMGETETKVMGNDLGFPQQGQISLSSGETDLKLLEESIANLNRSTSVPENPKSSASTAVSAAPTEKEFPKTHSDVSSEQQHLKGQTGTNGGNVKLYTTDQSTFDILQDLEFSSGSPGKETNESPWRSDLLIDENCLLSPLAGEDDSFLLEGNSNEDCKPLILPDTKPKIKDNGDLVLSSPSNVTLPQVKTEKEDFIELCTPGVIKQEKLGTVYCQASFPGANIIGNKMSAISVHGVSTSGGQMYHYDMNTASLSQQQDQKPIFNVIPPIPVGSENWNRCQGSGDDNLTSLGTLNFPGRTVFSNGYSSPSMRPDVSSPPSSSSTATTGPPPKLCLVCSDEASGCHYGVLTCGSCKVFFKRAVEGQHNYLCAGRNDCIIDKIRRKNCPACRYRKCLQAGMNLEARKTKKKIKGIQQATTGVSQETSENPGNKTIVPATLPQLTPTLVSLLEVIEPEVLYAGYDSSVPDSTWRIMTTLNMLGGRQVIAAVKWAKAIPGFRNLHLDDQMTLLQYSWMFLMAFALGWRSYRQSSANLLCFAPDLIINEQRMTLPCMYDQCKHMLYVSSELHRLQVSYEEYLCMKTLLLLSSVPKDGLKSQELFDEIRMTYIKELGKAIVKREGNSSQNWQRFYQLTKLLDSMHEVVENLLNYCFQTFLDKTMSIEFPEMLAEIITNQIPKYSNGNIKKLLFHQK
Method in brief: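 Agonist mode in a HeLa line carrying a GRE-controlled beta-lactamase reporter. Compounds act for 18 h at 37 C before a 2 h room-temperature FRET substrate step and fluorescence reading.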

[10] = target: Glucocorticoid receptor (Homo sapiens) (UniProt P04150); test: qHTS assay to identify small molecule antagonists of the glucocorticoid receptor (GR) signaling pathway (AID 720692; active = well fitted inhibition curve with a large enough effect in the signal ratio in the repeat runs, not every such curve was filed as active; the % refers to the signal ratio; note: potency is the fitted concentration of half-maximal effect)
Method in brief: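 Cells plated, rested 4 h at 37 C/5% CO2; compounds in DMSO pin-transferred; dexamethasone added to 5 nM final; 18 h at 37 C; B/G FRET substrate added, 2 h room temperature; fluorescence measured.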
% is set by controls: 0 for no effect and ±100 for the full control effect; tags give direction and shape of the fitted curve or compound fluorescence and quenching.

CCCCCCCC/C=C\CCCCCCCC(=O)OCCOC(=O)CCCCCCC/C=C\CCCCCCCC
inactive: Potency [1] | Potency [2] | Potency [3] | Potency [4] | Potency [5] | Potency [6] | Potency [7] | Potency [8]

CN(C)CCCN1c2ccccc2Sc2ccc(C(F)(F)F)cc21
inactive: Potency [1] | Potency [2] | Potency [3] | Potency [4] | Potency [5] | Potency [6] | Potency [7] | Potency [8] | Potency [9]

N[C@@H](CSSC[C@H](N)C(=O)O)C(=O)O
inactive: Potency [1] | Potency [2] | Potency [3] | Potency [4] | Potency [5] | Potency [6] | Potency [7] | Potency [8] | Potency [9]

CNCC[C@H](Oc1cccc2ccccc12)c1cccs1
inactive: Potency [1] | Potency [2] | Potency [3] | Potency [4] | Potency [5] | Potency [6] | Potency [7] | Potency [8] | Potency [9]

CCN=c1cc2oc3cc(NCC)c(C)cc3c(-c3ccccc3C(=O)OCC)c-2cc1C
active: Potency [1] 39.8 µM [fluorescent] | Potency [3] 39.8 µM [fluorescent] | Potency [4] 3.16 µM [fluorescent] and 4.47 µM [fluorescent] | Potency [5] 2.82 µM [fluorescent] and 3.55 µM [fluorescent] | Potency [7] 39.8 µM [fluorescent]
inactive: Potency [2] | Potency [6] | Potency [8]

CC(C(O)c1ccccc1)N(C)CCOC(c1ccccc1)c1ccccc1 (centres undefined)
inactive: Potency [1] | Potency [2] | Potency [3] | Potency [4] | Potency [5] | Potency [6] | Potency [7] | Potency [8] | Potency [9]

CC(COC(=O)c1ccccc1)OC(=O)c1ccccc1 (centres undefined)
inactive: Potency [1] | Potency [2] | Potency [3] | Potency [4] | Potency [5] | Potency [6] | Potency [7] | Potency [8]

CCCCCCC(C)OC(=O)COc1nc(F)c(Cl)c(N)c1Cl (centres undefined)
inactive: Potency [1] | Potency [2] | Potency [3] | Potency [4] | Potency [5] | Potency [6] | Potency [7] | Potency [8]

CCN(CC)c1ccc(N)cc1
inactive: Potency [1] | Potency [2] | Potency [3] | Potency [4] | Potency [5] | Potency [6] | Potency [7] | Potency [8] | Potency [9]

Nc1ncnc2c1ncn2[C@@H]1O[C@H](COP(=O)(O)O)[C@@H](O)[C@H]1O
inactive: Potency [1] | Potency [2] | Potency [3] | Potency [4] | Potency [5] | Potency [6] | Potency [7] | Potency [8] | Potency [9]

O=Cc1ccc(F)cc1
inactive: Potency [1] | Potency [2] | Potency [3] | Potency [4] | Potency [5] | Potency [6] | Potency [7] | Potency [8] | Potency [9] | Potency [10]

CSc1c(Cl)c(Cl)c(Cl)c(Cl)c1Cl
inactive: Potency [1] | Potency [2] | Potency [3] | Potency [4] | Potency [5] | Potency [6] | Potency [7] | Potency [8] | Potency [9] | Potency [10]

CC(=O)Oc1ccc(C2(c3ccc(OC(C)=O)cc3)Oc3ccccc3NC2=O)cc1
inactive: Potency [1] | Potency [2] | Potency [3] | Potency [4] | Potency [5] | Potency [6] | Potency [7] | Potency [8]
active: Potency [10] 19 µM

O=C1Nc2ccc(Cl)cc2[C@@](C#CC2CC2)(C(F)(F)F)O1
inactive: Potency [1] | Potency [2] | Potency [3] | Potency [4] | Potency [5] | Potency [6] | Potency [7] | Potency [8] | Potency [9]
active: Potency [10] 23.9 µM

CC(C)N=C(N)/N=C(\N)Nc1ccc(Cl)cc1
inactive: fluorescence, % of fluorescein [1] -0.0268% [at 18.6 µM] | fluorescence, % of fluorescent control [2] -0.0312% [at 18.6 µM] | activity change [3] -0.0305% [at 18.6 µM, active compounds read high] | fluorescence, % of fluorescent control [4] -0.0425% [at 18.6 µM] | fluorescence, % of Rose Bengal [5] 0.0381% [at 18.6 µM] | fluorescence, % of fluorescent control [6] -0.111% [at 18.6 µM] | fluorescence, % of fluorescein control [7] 0.0037% [at 18.6 µM] | fluorescence, % of fluorescent control [8] 0.176% [at 18.6 µM] | Potency [9] | Potency [10]

O=S(=O)(O)CCCN1CCOCC1
inactive: Potency [1] | Potency [2] | Potency [3] | Potency [4] | Potency [5] | Potency [6] | Potency [7] | Potency [8] | Potency [9] | Potency [10]

O=C1NC2CCCCN2C12CCN(CCCN1c3ccccc3CCc3ccc(Cl)cc31)CC2 (centres undefined)
inactive: Potency [1] | Potency [2] | Potency [3] | Potency [4] | Potency [5] | Potency [6] | Potency [7] | Potency [8] | Potency [9]
active: Potency [10] 23.9 µM

CC(=O)OC(OC(C)=O)c1ccc([N+](=O)[O-])o1
active: Potency [10] 55.9 µM
inactive: Potency [1] | Potency [2] | Potency [3] | Potency [4] | Potency [5] | Potency [6] | Potency [7] | Potency [8]

CN1[C@@H]2CC[C@H]1CC(OC(=O)C(CO)c1ccccc1)C2 (some centres undefined)
inactive: Potency [1] | Potency [2] | Potency [3] | Potency [4] | Potency [5] | Potency [6] | Potency [7] | Potency [8] | Potency [9] | Potency [10]
